Inconclusive results are not listed. Entries that show only a call come without a potency. The source made the active and inactive calls. The call rests on the fitted dose curve; in most records, active means well fitted cell-killing curve with a large enough effect; inconclusive means small, poorly fitted or top-dose-only effect, or effect the other way; inactive means no such curve, though single readings can be large or run the other way.
Experiments:
[1] = Quantitative High-Throughput drug screen in 47 multiple myeloma cell lines against the NCATS MIPE library collection: KMS11_JCRBsus cell viability assay (AID 1919873); further: nearly all actives have a fitted effect of over 50% in size
Outline: (§1)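 Plated at 500 cells per well, myeloma lines received MIPE 4.0 compounds by pin tool. Following 48 h culture at 37 °C, CellTiter-Glo luminescence gave viability relative to DMSO and media-only controls.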

[2] = Quantitative High-Throughput drug screen in 47 multiple myeloma cell lines against the NCATS MIPE library collection: KMS28BM_JCRB cell viability assay (AID 1919874); further: nearly all actives have a fitted effect of over 35% in size
Outline: as §1

[3] = Quantitative High-Throughput drug screen in 47 multiple myeloma cell lines against the NCATS MIPE library collection: OPM2_DSMZ cell viability assay (AID 1919872); further: nearly all actives have a fitted effect of over 30% in size
Outline: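 Steps: seed 500 cells per well; pin-transfer MIPE 4.0 library; incubate 48 h at 37C, 5% CO2, humidified; add CellTiter-Glo, 5 min room temperature; read luminescence.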
Potency means the concentration at half of the fitted maximal effect.

Row | Structure (SMILES) | Potency [1] | Potency [2] | Potency [3]
1 | COc1cc(Nc2c(C#N)cnc3cc(OCCCN4CCN(C)CC4)c(OC)cc23)c(Cl)cc1Cl | 18.7 µM (active) | 18.7 µM (active) | –
2 | CN(C)[C@@H](CCOc1cccc2ccccc12)c1ccccc1 | 23.5 µM (active) | 18.7 µM (active) | –
3 | Cc1cccc(C)c1OCC(=O)N[C@@H](Cc1ccccc1)[C@@H](O)C[C@H](Cc1ccccc1)NC(=O)[C@H](C(C)C)N1CCCNC1=O | 20.9 µM (active) | – | –
4 | Clc1ccc(C(Cn2ccnc2)OCc2ccsc2Cl)c(Cl)c1 (stereo not given) | 13.2 µM (active) | – | –
5 | Cc1ccc(C(=O)c2cc(O)c(O)c([N+](=O)[O-])c2)cc1 | – | inactive | inactive
6 | N=C(N)c1ccc2cc(OC(=O)c3ccc(N=C(N)N)cc3)ccc2c1 | – | 5.9 µM (active) | 10.5 µM (active)
7 | CC1(C)NC(=O)N(c2ccc([N+](=O)[O-])c(C(F)(F)F)c2)C1=O | – | inactive | –
8 | COc1c(O)cc2c(c1O)[C@@H]1O[C@H](CO)[C@@H](O)[C@H](O)[C@H]1OC2=O | inactive | inactive | –
9 | Clc1ccc(C(Cn2ccnc2)OCc2ccc(Sc3ccccc3)cc2)c(Cl)c1 (stereo not given) | – | 20.9 µM (active) | –
10 | COc1cc2c(cc1OC)C1CC(=O)C(CC(C)C)CN1CC2 (stereo not given) | inactive | inactive | –
11 | NCCCCNCCCN | – | inactive | 20.9 µM (active)
12 | CN1CCC(=C2c3ccccc3CCc3sccc32)CC1 | – | 10.5 µM (active) | inactive
13 | Cc1nccn1CC1CCc2c(c3ccccc3n2C)C1=O (stereo not given) | – | 2.64 µM (active) | inactive
14 | Cc1ccc(Nc2nccc(N(C)c3ccc4c(C)n(C)nc4c3)n2)cc1S(N)(=O)=O | – | inactive | –
15 | O=C(NOCC1CC1)c1ccc(F)c(F)c1Nc1ccc(I)cc1Cl | 20.9 µM (active) | 26.4 µM (active) | –
16 | COc1cc2c(N3CCN(C(=O)Nc4ccc(OC(C)C)cc4)CC3)ncnc2cc1OCCCN1CCCCC1 | 26.4 µM (active) | – | –
17 | CCCCCCCCOc1ccccc1C(=O)Nc1ccc(C(=O)OCC[N+](C)(CC)CC)cc1 | 18.7 µM (active) | – | –

Row | Structure (SMILES) | Potency [1] | Potency [2] | Potency [3]
18 | CCOC(=O)C(C)Oc1cccc2c(=O)n(CC(=O)Nc3ccc4c(c3)OCCO4)ccc12 (stereo not given) | inactive | inactive | –
19 | Cc1nc(Nc2ncc(C(=O)Nc3c(C)cccc3Cl)s2)cc(N2CCN(CCO)CC2)n1 | 14.8 µM (active) | – | –
20 | Cc1cccc(C#Cc2ccccc2)n1 | – | inactive | inactive
21 | CC(C)c1ccc2oc3nc(N)c(C(=O)O)cc3c(=O)c2c1 | inactive | inactive | –
22 | Cc1ccc(NC(=O)c2ccc(CN3CCN(C)CC3)cc2)cc1Nc1nccc(-c2cccnc2)n1 | – | inactive | inactive
23 | O=C1c2c(O)cc(O)cc2OC(c2ccc(O)c(O)c2)C1O (stereo not given) | inactive | – | –
24 | Cc1ccc(S(=O)(=O)NC(=O)NN2CC3CCCC3C2)cc1 (stereo not given) | 16.6 µM (active) | 18.7 µM (active) | –
25 | CCCCCCCCCCCCCCCCCCCCCCO | – | inactive | inactive
26 | CC1(C)C(=O)N(CCN2CCC(C(=O)c3ccc(F)cc3)CC2)c2ccccc21 | – | 18.7 µM (active) | inactive
27 | CNC[C@@H](O)[C@@H](O)[C@H](O)[C@H](O)CO | – | inactive | inactive
28 | NC(=O)Cc1cccc(C(=O)c2ccccc2)c1N | inactive | inactive | –
29 | S=c1nc[nH]c2nc[nH]c12 | – | 1.18 µM (active) | –
30 | Cc1c(C(=O)NN2CCCCC2)nn(-c2ccc(Cl)cc2Cl)c1-c1ccc(Cl)cc1 | 23.5 µM (active) | 23.5 µM (active) | –
31 | Cc1cc(C2CCCCC2)n(O)c(=O)c1 | 5.26 µM (active) | – | –
32 | CCc1nc(N)nc(N)c1-c1ccc(Cl)cc1 | 16.6 µM (active) | inactive | –
33 | Cc1c(OCC(F)(F)F)ccnc1CS(=O)c1nc2ccccc2[nH]1 (stereo not given) | – | inactive | inactive

Source: PubChem BioAssay (NCATS)
